In the supplement of paper PMC8728848:
Shown is part of a subset that was picked to be rich in the strongest signals.

Assays:
Assay in all cases: glycan array binding signal (z-score within array); higher = stronger binding
Settings in all cases: glycan notation: IUPAC condensed, linker removed
[1] = target: Fuc(a1-2)Gal(b1-3)[Fuc(a1-4)]GlcNAc(b1-2)Man(a1-3)[Fuc(a1-2)Gal(b1-3)[Fuc(a1-4)]GlcNAc(b1-2)Man(a1-3)]Man(b1-4)GlcNAc(b1-4)GlcNAc
How it was run: (§1)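 Negative Z-scores can be read as non-binding. The Z-score is calculated within each array and then averaged across arrays of one protein sequence at different concentrations or buffers and across linkers. Arrays, 3228 in all, were curated from the Consortium for Functional Glycomics database and kept only where the protein sequence was available.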

[2] = target: Fuc(a1-2)Gal(b1-4)Glc
How it was run: as §1

[3] = target: Fuc(a1-2)Gal(b1-4)GlcNAc(b1-2)[Fuc(a1-2)Gal(b1-4)GlcNAc(b1-4)]Man(a1-3)[Fuc(a1-2)Gal(b1-4)GlcNAc(b1-2)Man(a1-6)]Man(b1-4)GlcNAc(b1-4)GlcNAc
How it was run: as §1

[4] = target: Fuc(a1-2)Gal(b1-4)GlcNAc(b1-6)GalNAc
How it was run: as §1

[5] = target: Fuc(a1-2)Gal(b1-4)[Fuc(a1-3)]GlcNAc(b1-2)Man(a1-3)[Fuc(a1-2)Gal(b1-4)[Fuc(a1-3)]GlcNAc(b1-2)Man(a1-6)]Man(b1-4)GlcNAc(b1-4)[Fuc(a1-6)]GlcNAc
How it was run: as §1

[6] = target: Fuc(a1-2)[Gal(a1-3)]Gal(b1-3)GlcNAc(b1-2)Man(a1-3)[Fuc(a1-2)[Gal(a1-3)]Gal(b1-3)GlcNAc(b1-2)Man(a1-6)]Man(b1-4)GlcNAc(b1-4)GlcNAc
How it was run: as §1

[7] = target: Fuc(a1-2)[Gal(a1-3)]Gal(b1-4)GlcNAc(b1-2)Man
How it was run: as §1

[8] = target: Fuc(a1-3)GlcNAc
How it was run: as §1

[9] = target: Fuc(a1-3)[Gal3S(b1-4)]GlcNAc6S
How it was run: as §1

[10] = target: Fuc(b1-3)GlcNAc
How it was run: as §1

[11] = target: Gal(a1-3)Gal(b1-4)GlcNAc(b1-2)Man(a1-3)[Gal(a1-3)Gal(b1-4)GlcNAc(b1-2)Man(a1-6)]Man(b1-4)GlcNAc(b1-4)GlcNAc
How it was run: as §1

[12] = target: Gal(a1-3)GalNAc
How it was run: as §1

[13] = target: Gal(a1-4)Gal(b1-3)GlcNAc(b1-2)Man(a1-3)[Gal(a1-4)Gal(b1-3)GlcNAc(b1-2)Man(a1-6)]Man(b1-4)GlcNAc(b1-4)GlcNAc
How it was run: as §1

[14] = target: Gal(a1-4)Gal(b1-4)GlcNAc
How it was run: as §1

[15] = target: Gal(a1-4)Gal(b1-4)GlcNAc(b1-2)Man(a1-3)[Gal(a1-4)Gal(b1-4)GlcNAc(b1-2)Man(a1-6)]Man(b1-4)GlcNAc(b1-4)GlcNAc
How it was run: as §1

[16] = target: Gal(a1-4)Gal(b1-4)GlcNAc(b1-3)Gal(b1-4)Glc
How it was run: as §1

[17] = target: Gal(a1-6)Glc
How it was run: as §1

[18] = target: Gal(b1-2)Gal
How it was run: as §1

[19] = target: Gal(b1-3)Gal(b1-4)GlcNAc
How it was run: as §1

[20] = target: Gal(b1-3)GalNAc(a1-3)[Fuc(a1-2)]Gal(b1-4)Glc
How it was run: as §1

[21] = target: Gal(b1-3)GalNAc(a1-3)[Fuc(a1-2)]Gal(b1-4)GlcNAc
How it was run: as §1

[22] = target: Gal(b1-3)GalNAc(b1-4)Gal(b1-4)Glc
How it was run: as §1

[23] = target: Gal(b1-3)GlcNAc(b1-3)Gal(b1-4)GlcNAc(b1-6)[Gal(b1-3)GlcNAc(b1-3)]Gal(b1-4)Glc
How it was run: as §1

[24] = target: Gal(b1-3)[Fuc(a1-4)]GlcNAc(b1-2)Man
How it was run: as §1

[25] = target: Gal(b1-4)GlcNAc(b1-2)Man
How it was run: as §1

[26] = target: Gal(b1-4)GlcNAc(b1-2)[Gal(b1-4)GlcNAc(b1-6)]Man(a1-6)[Gal(b1-4)GlcNAc(b1-2)Man(a1-3)]Man(b1-4)GlcNAc(b1-4)GlcNAc
How it was run: as §1

[27] = target: Gal(b1-4)GlcNAc(b1-3)Gal(b1-3)GlcNAc
How it was run: as §1

[28] = target: Gal(b1-4)GlcNAc(b1-3)Gal(b1-4)GlcNAc(b1-3)Gal(b1-4)GlcNAc(b1-3)Gal(b1-4)GlcNAc(b1-2)Man(a1-3)[Gal(b1-4)GlcNAc(b1-3)Gal(b1-4)GlcNAc(b1-3)Gal(b1-4)GlcNAc(b1-3)Gal(b1-4)GlcNAc(b1-2)Man(a1-6)]Man(b1-4)GlcNAc(b1-4)GlcNAc
How it was run: as §1

[29] = target: Gal3S6S(b1-4)GlcNAc
How it was run: as §1

[30] = target: GalNAc(b1-3)Gal(a1-4)Gal(b1-4)GlcNAc
How it was run: as §1

[31] = target: GalNAc(b1-4)GlcNAc
How it was run: as §1

[32] = target: GalNAc3S(b1-4)GlcNAc
How it was run: as §1

[33] = target: Glc(a1-6)Glc(a1-6)Glc
How it was run: as §1

[34] = target: GlcNAc(a1-4)Gal(b1-3)GlcNAc
How it was run: as §1

[35] = target: GlcNAc(a1-4)Gal(b1-4)GalNAc
How it was run: as §1

[36] = target: GlcNAc(b1-3)Gal(b1-4)GlcNAc(b1-3)Gal(b1-4)GlcNAc(b1-2)Man(a1-3)[GlcNAc(b1-3)Gal(b1-4)GlcNAc(b1-3)Gal(b1-4)GlcNAc(b1-2)Man(a1-6)]Man(b1-4)GlcNAc(b1-4)[Fuc(a1-6)]GlcNAc
How it was run: as §1

[37] = target: GlcNAc(b1-3)Man
How it was run: as §1

[38] = target: GlcNAc(b1-4)Gal(b1-4)GlcNAc
How it was run: as §1

[39] = target: Man(a1-3)[Man(a1-6)]Man(a1-6)[Man(a1-3)]Man
How it was run: as §1

[40] = target: Man(b1-4)GlcNAc
How it was run: as §1

[41] = target: Neu5Ac(a2-3)Gal(b1-3)GlcNAc(b1-4)Gal(b1-4)Glc
How it was run: as §1

[42] = target: Neu5Ac(a2-3)Gal(b1-4)GlcNAc(b1-2)[Neu5Ac(a2-3)Gal(b1-4)GlcNAc(b1-4)]Man(a1-3)[GlcNAc(b1-4)][Neu5Ac(a2-3)Gal(b1-4)GlcNAc(b1-4)Man(a1-6)]Man(b1-4)GlcNAc(b1-4)GlcNAc
How it was run: as §1

[43] = target: Neu5Ac(a2-3)Gal(b1-4)GlcNAc(b1-3)Gal
How it was run: as §1

[44] = target: Neu5Ac(a2-3)Gal(b1-4)GlcNAc6S
How it was run: as §1

[45] = target: Neu5Ac(a2-3)Gal(b1-4)[Fuc(a1-3)]GlcNAc6S
How it was run: as §1

[46] = target: Neu5Ac(a2-6)Gal(b1-4)GlcNAc(b1-2)Man(a1-3)Man(b1-4)GlcNAc(b1-4)GlcNAc
How it was run: as §1

[47] = target: Neu5Ac(a2-6)Gal(b1-4)GlcNAc(b1-2)Man(a1-3)[Gal(b1-4)GlcNAc(b1-2)Man(a1-6)]Man(b1-4)GlcNAc(b1-4)GlcNAc
How it was run: as §1

[48] = target: Neu5Ac(a2-6)Gal(b1-4)GlcNAc(b1-2)[Neu5Ac(a2-6)Gal(b1-4)GlcNAc(b1-4)]Man(a1-3)[GlcNAc(b1-4)][Neu5Ac(a2-6)Gal(b1-4)GlcNAc(b1-2)[Neu5Ac(a2-6)Gal(b1-4)GlcNAc(b1-6)]Man(a1-6)]Man(b1-4)GlcNAc(b1-4)GlcNAc
How it was run: as §1

[49] = target: Neu5Ac(a2-6)Gal(b1-4)GlcNAc(b1-2)[Neu5Ac(a2-6)Gal(b1-4)GlcNAc(b1-6)]Man(a1-6)[Neu5Ac(a2-6)Gal(b1-4)GlcNAc(b1-2)Man(a1-3)][GlcNAc(b1-4)]Man(b1-4)GlcNAc(b1-4)GlcNAc
How it was run: as §1

[50] = target: Neu5Ac(a2-6)Gal(b1-4)GlcNAc(b1-3)Gal(b1-4)GlcNAc(b1-6)[Gal(b1-3)]GalNAc
How it was run: as §1

[51] = target: Neu5Ac(a2-8)Neu5Ac(a2-3)Gal(b1-4)Glc
How it was run: as §1

[52] = target: Neu5Gc(a2-3)Gal(b1-3)[Fuc(a1-4)]GlcNAc
How it was run: as §1

[53] = target: Neu5Gc(a2-3)Gal(b1-4)GlcNAc(b1-3)Gal(b1-4)GlcNAc(b1-2)Man(a1-3)[Neu5Gc(a2-3)Gal(b1-4)GlcNAc(b1-3)Gal(b1-4)GlcNAc(b1-2)Man(a1-6)]Man(b1-4)GlcNAc(b1-4)GlcNAc
How it was run: as §1

[54] = target: Neu5Gc(a2-6)GalNAc
How it was run: as §1

B1: Epa6 (Candida glabrata), Q6DTM7_CANGB (protein)
chain: MGSSHHHHHHSSGLVPRGSHMKDDYSSSLSNNNLGWTDPTEFPLGCSPNVTTPKNGLSMELYSYDYLKSGSNPCWDAAYLDPNYPRTGYKSHRLLAKVENVAGNINFYYHAPMGCTSLFDTLPQAYNYRTPLTMTNFTMLLYGYFKPKVTGYHTFTISADDLLFVNFGAGNAFDCCKRESSADDFGNYQAYAVWGSQTAKDDLTVHLDAGLYYPIRIFFNNRDNDGALSLTLKTESDPNPVIDFSDYFYSFDDTKDGCPGLVSYDTS
For B1, the “glycan array binding signal (z-score)” value [1] was -0.229, the “glycan array binding signal (z-score)” value [2] was -0.123 and the “glycan array binding signal (z-score)” value [3] was -0.318. The “glycan array binding signal (z-score)” value [4] was -0.062, the “glycan array binding signal (z-score)” value [5] was -0.257 and the “glycan array binding signal (z-score)” value [6] was 0.454. For the same binder, the “glycan array binding signal (z-score)” value [7] was 0.197, the “glycan array binding signal (z-score)” value [8] was -0.304 and the “glycan array binding signal (z-score)” value [9] was -0.263. For the same binder, the “glycan array binding signal (z-score)” value [10] was -0.331, the “glycan array binding signal (z-score)” value [11] was 3.7 and the “glycan array binding signal (z-score)” value [12] was 4.17. The “glycan array binding signal (z-score)” value [13] was 6.23, the “glycan array binding signal (z-score)” value [14] was 4.65 and the “glycan array binding signal (z-score)” value [15] was 4.02. The “glycan array binding signal (z-score)” value [16] was 4.42, the “glycan array binding signal (z-score)” value [17] was 8.63 and the “glycan array binding signal (z-score)” value [18] was 6.14. The “glycan array binding signal (z-score)” value [19] was 10, the “glycan array binding signal (z-score)” value [20] was 4.95 and the “glycan array binding signal (z-score)” value [21] was 5.98. For the same binder, the “glycan array binding signal (z-score)” value [22] was 3.9, the “glycan array binding signal (z-score)” value [23] was 0.257 and the “glycan array binding signal (z-score)” value [24] was -0.112. For the same binder, the “glycan array binding signal (z-score)” value [25] was -0.283, the “glycan array binding signal (z-score)” value [26] was -0.198 and the “glycan array binding signal (z-score)” value [27] was -0.26. The “glycan array binding signal (z-score)” value [28] was 0.07, the “glycan array binding signal (z-score)” value [29] was -0.306 and the “glycan array binding signal (z-score)” value [30] was -0.126. For the same binder, the “glycan array binding signal (z-score)” value [31] was -0.234, the “glycan array binding signal (z-score)” value [32] was -0.313 and the “glycan array binding signal (z-score)” value [33] was -0.312. For the same binder, the “glycan array binding signal (z-score)” value [34] was -0.306, the “glycan array binding signal (z-score)” value [35] was -0.297 and the “glycan array binding signal (z-score)” value [36] was -0.255. For the same binder, the “glycan array binding signal (z-score)” value [37] was -0.263, the “glycan array binding signal (z-score)” value [38] was -0.357 and the “glycan array binding signal (z-score)” value [39] was -0.281. The “glycan array binding signal (z-score)” value [40] was -0.332, the “glycan array binding signal (z-score)” value [41] was -0.269 and the “glycan array binding signal (z-score)” value [42] was -0.343. The “glycan array binding signal (z-score)” value [43] was -0.336, the “glycan array binding signal (z-score)” value [44] was -0.347 and the “glycan array binding signal (z-score)” value [45] was -0.347. The “glycan array binding signal (z-score)” value [46] was -0.325, the “glycan array binding signal (z-score)” value [47] was -0.301 and the “glycan array binding signal (z-score)” value [48] was -0.311. For the same binder, the “glycan array binding signal (z-score)” value [49] was -0.33, the “glycan array binding signal (z-score)” value [50] was 0.25 and the “glycan array binding signal (z-score)” value [51] was -0.347. The “glycan array binding signal (z-score)” value [52] was -0.331, the “glycan array binding signal (z-score)” value [53] was -0.311 and the “glycan array binding signal (z-score)” value [54] was -0.311.
